Experimental data as given in PubChem BioAssay (Tox21).
Inconclusive results are not listed. Active and inactive are the calls of the source. Calls follow the shape of the dose curve; as a rule, active = well fitted cell-killing curve with a large enough effect in the repeat runs; inconclusive = weak or mixed curves; inactive = flat fitted curve, though single readings scatter.

Experiment: qHTS RealTime-Glo MT Cell Viability Assay in HepG2 cells - 32 hour (AID 1224877); also: nearly all actives have a fitted effect of over 55% in size
Settings: RealTime-Glo luminescence; series mostly up to 76.8 µM; activity change, negative = cytotoxic: at the top concentration
Source text: U.S. Tox21 Program National Center for Advancing Translational Sciences [NCATS] NIH Chemical Genomics Center [NCGC] U.S. Environmental Protection Agency [EPA] National Institutes of Environmental Health Sciences [NIEHS] National Toxicology Program [NTP] U.S. Food and Drug Administration [FDA] Tox21 Assay Overview: Measure of cell viability is critical in the cell-base assay. Analysis of cell viability is necessary for the characterization of cell responses to cytotoxic drugs and environmental stress. A RealTime-Glo MT Cell Viability Assay to monitor cell viability in real time of continues cell culture during 40 hours of compound treatment was used to screen Tox21 10K library compounds in HepG2 cells. The RealTime-Glo MT Cell Viability Assay is a nonlytic, homogeneous, bioluminescent method to measure cell viability in real time using a simple, plate-based method. The assay involves adding NanoLuc luciferase and a cell-permeant prosubstrate to cells in culture. Viable cells reduce the proprietary prosubstrate to generate a substrate for NanoLuc luciferase. This substrate diffuses from cells into the surrounding culture medium, where it is rapidly used by the NanoLuc Enzyme to produce a luminescent signal. The signal correlates with the number of viable cells, making the assay well suited for cytotoxicity studies.
Tox21 Assay Protocol Summary: The mixture of HepG2 cell suspension and reagents were dispensed at 600cells/6 ul/well in 1536-well tissue culture treated black solid bottom plates using a Multidrop dispenser. After the assay plates were incubated at a 37 C/5% CO2 incubator for 5 hours, 23 nL of compounds dissolved in DMSO, positive and negative controls was transferred to the assay plate by a pintool work station. The plates were incubated at 37 C for 40 hours. The luminescence intensity were measured at 0h, 8h, 16h, 24h, 32h and 40h time points using ViewLux plate reader during compound treatment.
% is scaled to controls: 0 for no effect and ±100 for the full control effect; potency is read from the fitted curve at half-maximal effect.

**Q.** Which “activity change, negative = cytotoxic” value does the source give for `CC1CC(=O)NN=C1c1ccc(NCC(C)(C)NCC(O)COc2cc(Cl)ccc2C#N)cc1` (stereo not given) here?
**A.** The value was -7.19% [at 35.3 µM] (inactive).

**Q.** Which “activity change, negative = cytotoxic” value does the source give for `CCC(C)(O)CCC=C(C)C` (stereo not given) here?
**A.** Its value is -2.96% (inactive).

**Q.** For `COc1cc2c(cc1OC)-c1cc(=Nc3c(C)cc(C)cc3C)n(C)c(=O)n1CC2`, which “activity change, negative = cytotoxic” value is on record?
**A.** The value was -17% [at 35.3 µM] (inactive).

**Q.** With `O=C1OCCN1/N=C/c1ccc([N+](=O)[O-])o1` as the molecule, how does the “activity change, negative = cytotoxic” value read?
**A.** Its value is -8.32% [at 35.3 µM] (inactive).

**Q.** For `CCN(Cc1cccc(S(=O)(=O)O)c1)c1ccc(C(=C2C=CC(=[N+](CC)Cc3cccc(S(=O)(=O)[O-])c3)C=C2)c2ccccc2)cc1`, which “activity change, negative = cytotoxic” value is on record?
**A.** Its value is -0.438% [at 35.3 µM] (inactive).

**Q.** For `CC1=C(C=O)C(C)(C)CCC1`, which “activity change, negative = cytotoxic” value is on record?
**A.** The value was 1.9% (inactive).

**Q.** Which Potency does the source give for `O=C(N[C@@H](c1ccccc1)[C@@H]1CCCCN1)c1cccc(C(F)(F)F)c1Cl` here?
**A.** Its Potency is 43.6 µM (active).

**Q.** Which “activity change, negative = cytotoxic” value does the source give for `Nc1ccc(Cl)cc1[N+](=O)[O-]` here?
**A.** The value was -4.6% (inactive).

**Q.** Which “activity change, negative = cytotoxic” value does the source give for `O=C(CCC1CCN(Cc2ccccc2)CC1)c1ccc2c(c1)NCCCC2` here?
**A.** Its value is -25.7% [at 35.3 µM] (inactive).

**Q.** With `Cc1c(C(=O)NN2CCCCC2)nn(-c2ccc(Cl)cc2Cl)c1-c1ccc(Cl)cc1` as the molecule, how does the “activity change, negative = cytotoxic” value read?
**A.** Its value is -22.3% [at 35.3 µM] (inactive).

**Q.** Which “activity change, negative = cytotoxic” value does the source give for `Cc1ccc(S(=O)(=O)NC2CCCCC2)cc1` here?
**A.** The value was -3.86% (inactive).

**Q.** For `Cc1oc(C)c(C(=O)Nc2ccccc2)c1C`, which “activity change, negative = cytotoxic” value is on record?
**A.** Its value is -4.33% (inactive).

**Q.** With `COC(=O)CC(=O)C(C)(C)C` as the molecule, how does the “activity change, negative = cytotoxic” value read?
**A.** Its value is 0.345% (inactive).

**Q.** With `C1COCO1` as the molecule, how does the “activity change, negative = cytotoxic” value read?
**A.** The value was 4.6% (inactive).

**Q.** For `CCCOC(=O)c1ccc(N)cc1`, which “activity change, negative = cytotoxic” value is on record?
**A.** The value was 0.284% [at 35.3 µM] (inactive).

**Q.** Which “activity change, negative = cytotoxic” value does the source give for `O=C(O)C(Cc1cc(I)c(O)c(I)c1)c1ccccc1` (stereo not given) here?
**A.** The value was -0.397% [at 35.3 µM] (inactive).

**Q.** For `Oc1ccc(Nc2ccccc2)cc1`, which “activity change, negative = cytotoxic” value is on record?
**A.** The value was -15.5% (inactive).

**Q.** Which “activity change, negative = cytotoxic” value does the source give for `COC(=O)c1cc(Cl)ccc1NS(=O)(=O)C(F)(F)F` here?
**A.** The value was 0.424% [at 35.3 µM] (inactive).

**Q.** Which “activity change, negative = cytotoxic” value does the source give for `COc1cc2[nH]c(=O)[nH]c(=O)c2cc1OC` here?
**A.** The value was -0.283% [at 35.3 µM] (inactive).

**Q.** For `NC(=O)N(O)[C@@H]1COc2cc(OCc3ccccc3)ccc21`, which “activity change, negative = cytotoxic” value is on record?
**A.** Its value is -14.2% (inactive).

**Q.** For `CCCCCCCC/C=C\CCCCCCCC(=O)OC(CO)CO`, which “activity change, negative = cytotoxic” value is on record?
**A.** Its value is 8.62% (inactive).

**Q.** For `O=c1[nH]c2ccc(S(=O)CCN3CCC(Cc4ccc(F)cc4)CC3)cc2o1` (stereo not given), which “activity change, negative = cytotoxic” value is on record?
**A.** Its value is -6.47% (inactive).

**Q.** Which “activity change, negative = cytotoxic” value does the source give for `CC(=O)[C@H]1CC[C@H]2[C@@H]3C=CC4=CC(=O)CC[C@@]4(C)[C@@H]3CC[C@]12C` here?
**A.** Its value is -8.56% [at 35.3 µM] (inactive).

**Q.** Which “activity change, negative = cytotoxic” value does the source give for `C/C(=N/NC(=O)c1ccncc1)C(=O)O` here?
**A.** Its value is 3.58% [at 35.3 µM] (inactive).

**Q.** With `CC(C)C(OC(=O)c1ccccc1)C(C)(C)COC(=O)c1ccccc1` (stereo not given) as the molecule, how does the “activity change, negative = cytotoxic” value read?
**A.** The value was -9.54% (inactive).

**Q.** For `CC(Cl)C(Cl)Cl` (stereo not given), which “activity change, negative = cytotoxic” value is on record?
**A.** Its value is 0.165% (inactive).

**Q.** For `O=C(/C=C/c1ccccc1)OCCCc1ccccc1`, which “activity change, negative = cytotoxic” value is on record?
**A.** The value was 2.03% (inactive).

**Q.** For `CCc1c2c(nc3ccc(OC(=O)N4CCC(N5CCCCC5)CC4)cc13)-c1cc3c(c(=O)n1C2)COC(=O)[C@]3(O)CC`, which “activity change, negative = cytotoxic” value is on record?
**A.** Its value is -11.2% [at 35.3 µM] (inactive).

**Q.** With `Cc1cc(C(=C2C=CC(=Nc3ccc(S(=O)(=O)O)cc3S(=O)(=O)O)C=C2)c2ccc(Nc3ccc(S(=O)(=O)O)cc3)cc2)ccc1N` as the molecule, how does the “activity change, negative = cytotoxic” value read?
**A.** The value was -0.388% [at 35.3 µM] (inactive).

**Q.** With `C[Si](NC1CCCCC1)(NC1CCCCC1)NC1CCCCC1` as the molecule, how does the “activity change, negative = cytotoxic” value read?
**A.** Its value is -3.33% (inactive).

**Q.** Which “activity change, negative = cytotoxic” value does the source give for `CC(C)=CC=O` here?
**A.** Its value is -1.19% (inactive).

**Q.** With `CCC(=O)Oc1ccc(/C(CC)=C(\CC)c2ccc(OC(=O)CC)cc2)cc1` as the molecule, how does the “activity change, negative = cytotoxic” value read?
**A.** The value was -6.55% (inactive).

**Q.** For `OC/C(Br)=C(\Br)CO`, which “activity change, negative = cytotoxic” value is on record?
**A.** Its value is 2.43% (inactive).

**Q.** Which Potency does the source give for `O=C(CCCCCCCCC#CI)Oc1ccccc1` here?
**A.** Its Potency is 4.77 µM (active).

**Q.** For `CN1CCCN=C1/C=C/c1cccs1`, which “activity change, negative = cytotoxic” value is on record?
**A.** The value was 1.37% [at 35.3 µM] (inactive).

**Q.** Which “activity change, negative = cytotoxic” value does the source give for `C[N+]1(C)CCC(=C(c2ccccc2)c2ccccc2)CC1` here?
**A.** Its value is -0.241% [at 35.3 µM] (inactive).

**Q.** For `Cc1cc(S(=O)(=O)O)ccc1N=Nc1c(O)ccc2ccccc12`, which “activity change, negative = cytotoxic” value is on record?
**A.** Its value is -19.8% (inactive).

**Q.** With `O=C(CS)OCCOC(=O)CS` as the molecule, how does the “activity change, negative = cytotoxic” value read?
**A.** Its value is -1.45% (inactive).

**Q.** For `CCN(CC)CCNC(=O)c1ccc(NC(C)=O)cc1`, which “activity change, negative = cytotoxic” value is on record?
**A.** The value was -0.14% [at 35.3 µM] (inactive).

**Q.** Which “activity change, negative = cytotoxic” value does the source give for `CC(COc1ccc(C(C)(C)C)cc1)OS(=O)OCCCl` (stereo not given) here?
**A.** Its value is -14.9% (inactive).
